{"source": "PubChem BioAssay (Tox21)", "note": "Inconclusive results are not listed. Values without a mark were called inactive. The source made the active and inactive calls. Calls come from the whole dose curve; as a rule, active = well fitted cell-killing curve with a large enough effect in the repeat runs (not every such curve was filed as active); inconclusive = weak or mixed curves, or effect the other way; inactive = no such curve, though single readings can be large or run the other way. % is set by controls: 0 for no effect and ±100 for the full control effect.", "data": [{"experiment": "qHTS assay to identify small molecule antagonists of the estrogen related receptor signaling pathway with the pleiotropic PPARgamma coactivator (PGC) from Tox21 10K library - cell viability counter screen (AID 1224840); note: nearly all actives have a fitted effect of over 40% in size", "conditions": "PGC/ERR reporter cells viability, CellTiter-Fluor, 17.5 h; series mostly up to 92.4 µM", "excerpt": "National Center for Advancing Translational Sciences [NCATS]\nNIH Chemical Genomics Center [NCGC]\nU.S. Environmental Protection Agency [EPA]\nNational Institutes of Environmental Health Sciences [NIEHS]\nNational Toxicology Program [NTP]\nU.S. Food and Drug Administration [FDA]\nEstrogen related receptors (ERRs), the first orphan nuclear receptors discovered, play an important role in the control of cellular energy metabolism. ERRs are required for high-energy production in response to the environmental challenges. The pleiotropic PPARgamma coactivator (PGC) is a major partner of ERR and a key regulator in energy homeostasis. Together they have been implicated in the etiology of metabolic disorders such as Type 2 diabetes and metabolic syndrome. ERR-alpha was also identified as an adverse marker for breast cancer progression; ERR-alpha-positive tumors have a poor prognosis. To screen and to identify environmental compounds that perturb the ERR and PGC/ERR signaling pathways could provide valuable information for potential therapeutic or preventive measures in the treatment of metabolic disease. To differentiate true PGC/ERR antagonists or agonist from cytotoxic substances, the assay is multiplexed with cell viability assay.\nTox21 Assay Protocol Summary:\nThe PGC/ERR cells were dispensed at 2,000 cells/5 ul/well in 1536-well white plates using a Multidrop dispenser. After the assay plates were incubated at a 37 C/5% CO2 incubator for 6 hours, 23 nL of compounds dissolved in DMSO, positive and negative controls or DMSO only was transferred to the assay plate by a pin tool. The plates were incubated at 37 C for 17.5 hours. 1 ul/well of CellTiter-Fluor reagent was added into the assay plates using a Flying Reagent Dispenser. After 30-minute incubation at 37 C/5% CO2, the fluorescence intensity in the plates was measured using a ViewLux plate reader.", "values": [{"smiles": "CN(C)C(=O)Oc1cccc([N+](C)(C)C)c1", "outcome": "inactive"}, {"smiles": "NC(N)=NCCN1CCCCCCC1", "viability change, negative = cytotoxic": "-1.22% [at 0.349 µM]"}, {"smiles": "CCCCS(=O)(=O)N[C@@H](Cc1ccc(OCCCCC2CCNCC2)cc1)C(=O)O", "outcome": "inactive"}, {"smiles": "C=CC(C)(CCC=C(C)C)OC(=O)CC", "note": "(stereo not given)", "outcome": "inactive"}, {"smiles": "COC(=O)Nc1ccc(Cl)c(Cl)c1", "outcome": "inactive"}, {"smiles": "NC(=O)N1c2ccccc2CC(=O)c2ccccc21", "outcome": "inactive"}, {"smiles": "c1coc(CNc2ncnc3nc[nH]c23)c1", "outcome": "inactive"}, {"smiles": "CCN(CC#N)c1cccc(C)c1", "outcome": "inactive"}, {"smiles": "C=COCC1CCC(COC=C)CC1", "note": "(stereo not given)", "outcome": "inactive"}, {"smiles": "C[N+](C)(C)CCCCCCCCCC[N+](C)(C)C", "outcome": "inactive"}, {"smiles": "NO", "outcome": "inactive"}, {"smiles": "COc1c(N2CCNC(C)C2)c(F)cc2c(=O)c(C(=O)O)cn(C3CC3)c12", "note": "(stereo not given)", "outcome": "inactive"}, {"smiles": "CCCCCCCCN1CCCC1=O", "outcome": "inactive"}, {"smiles": "CC1(C)[C@@H]2CC[C@@]1(C)[C@H](O)C2", "outcome": "inactive"}, {"smiles": "Nc1ccn([C@@H]2O[C@H](CO)[C@@H](O)C2(F)F)c(=O)n1", "outcome": "inactive"}, {"smiles": "CCCOC(=O)CC", "outcome": "inactive"}, {"smiles": "Cc1coc2ccccc2c1=O", "outcome": "inactive"}, {"smiles": "CCCCCCCCCC[N+](C)(C)[O-]", "outcome": "inactive"}, {"smiles": "CN1CCC(=C2c3ccccc3CCc3cccnc32)CC1", "outcome": "inactive"}, {"smiles": "Cc1cccc(C)c1NC(=O)CC12CCCN1CCC2", "outcome": "inactive"}, {"smiles": "CCCCN(CCC(=O)OCC)C(C)=O", "outcome": "inactive"}, {"smiles": "[O-][n+]1cccc(CO)c1", "outcome": "inactive"}, {"smiles": "COCCOC[C@H](CC1(C(=O)NC2CCC(C(=O)O)CC2)CCCC1)C(=O)Oc1ccc2c(c1)CCC2", "note": "(stereo not given in full)", "outcome": "inactive"}, {"smiles": "CCOc1ccccc1OCC", "outcome": "inactive"}, {"smiles": "COc1cc(-c2ccc(=O)[nH]n2)ccc1OC(F)F", "outcome": "inactive"}, {"smiles": "CCC(C)(CCCC(C)C)OC(C)=O", "note": "(stereo not given)", "outcome": "inactive"}, {"smiles": "O=Cc1cccc(Br)c1", "outcome": "inactive"}, {"smiles": "Cc1cc(C)c(N=Nc2c(O)c(S(=O)(=O)O)cc3cc(S(=O)(=O)O)ccc23)cc1C", "viability change, negative = cytotoxic": "-4.24% [at 8.39 µM]"}, {"smiles": "CC(C)C(=O)OC(=O)C(C)C", "outcome": "inactive"}, {"smiles": "CCOc1c(N2CCOCC2)cnn(C)c1=O", "outcome": "inactive"}, {"smiles": "[K+]", "outcome": "inactive"}, {"smiles": "CC[N+](C)(CC)CCOC(=O)C1c2ccccc2Oc2ccccc21", "outcome": "inactive"}, {"smiles": "C=COC(=O)C(C)(CC)CCC(C)C", "note": "(stereo not given)", "outcome": "inactive"}, {"smiles": "C[N+]12CCC(CC1)C(OC(=O)C(O)(c1ccccc1)c1ccccc1)C2", "note": "(stereo not given)", "outcome": "inactive"}, {"smiles": "CC(C)(N)C#N", "outcome": "inactive"}, {"smiles": "O=C(O)CCSCCC(=O)O", "outcome": "inactive"}, {"smiles": "CC1OC1C1CCC2(C)OC2C1", "note": "(stereo not given)", "outcome": "inactive"}, {"smiles": "CC(=O)c1ccccc1[N+](=O)[O-]", "outcome": "inactive"}, {"smiles": "C[C@H]1[C@H](NC(=O)/C(=N/OC(C)(C)C(=O)O)c2csc(N)n2)C(=O)N1S(=O)(=O)O", "note": "(stereo in doubt)", "outcome": "inactive"}, {"smiles": "Cc1ncc([C@@H](CCCCCCc2ccc3c(n2)NCCC3)CC(=O)O)cn1", "outcome": "inactive"}]}]}
